Assay outcomes as filed in PubChem BioAssay.
Hits are enriched below; roughly 1.8% of the tested compounds scored in any of these assays.
Fam108B inh = blocks mouse Fam108B hydrolase in RBBP9 counter-screen | recombinant Fam108B, FP-Rh probe fluorescence polarization | inhibition, % at 9.51 µM | 300,000 tested, 0.33% active;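 active = inhibition above the screen mean inhibition plus 3 SD, computed separately per campaign, cut at about 18% in these data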;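 also: inhibitors lower polarization as less probe binds the enzyme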
LYPLA2 inh = counter-screen for PME1 inhibitors: inhibitors of human LYPLA2 | recombinant LYPLA2, FP-Rh probe fluorescence polarization | inhibition, % at 5.9 µM | 320,000 tested, 0.38% active | AID 2177;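 active = inhibition above the screen-wide mean plus 3 SD, limit set per campaign, cut at about 26% in these data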;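 also: 0% = LYPLA2 with DMSO and 100% = wells lacking LYPLA2 enzyme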
PAD4 inh = blocks human protein arginine deiminase 4. recombinant PAD4, RCA probe fluorescence polarization. AID 485272. 330,000 tested, 0.41% active. inhibition, % at 6.36 µM. Q9UM07;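 active = percent inhibition above a cutoff equal to the mean of all tested compounds plus 3 SD, cut at about 15% in these data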;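 also: 0% = PAD4 with RCA probe and DMSO and 100% = probe without PAD4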
PME-1 inh = blocks human protein phosphatase methylesterase 1; Q9Y570; recombinant PME-1, FP-Rh probe fluorescence polarization; AID 2130; 320,000 tested, 0.53% active; inhibition, % at 5.9 µM;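 active = inhibition above the campaign mean of all compounds plus 3 SD, cut at about 26% in these data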;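 also: competitive labeling of PME-1 active site by serine hydrolase directed probe; 0% = PME-1 with DMSO and 100% = wells lacking PME-1 enzyme; inhibitors block probe labeling so polarization falls and inhibition rises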
Target sequence (Q9Y570 whole entry, looked up): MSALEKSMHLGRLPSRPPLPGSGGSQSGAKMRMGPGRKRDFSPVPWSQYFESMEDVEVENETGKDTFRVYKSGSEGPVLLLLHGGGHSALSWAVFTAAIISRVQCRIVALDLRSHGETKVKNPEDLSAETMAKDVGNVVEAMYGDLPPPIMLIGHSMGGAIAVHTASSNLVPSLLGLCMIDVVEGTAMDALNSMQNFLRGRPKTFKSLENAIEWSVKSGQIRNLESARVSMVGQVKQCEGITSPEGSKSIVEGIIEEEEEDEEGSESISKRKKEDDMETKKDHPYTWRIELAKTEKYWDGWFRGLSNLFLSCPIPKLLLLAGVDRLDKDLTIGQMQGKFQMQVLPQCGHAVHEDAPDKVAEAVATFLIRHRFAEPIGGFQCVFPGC
GSTO1 counter = counter-screen for RBBP9 inhibitors: inhibitors of human GSTO1; recombinant GSTO1, activity-based probe fluorescence polarization; inhibition, % at 5.96 µM; P78417; 300,000 tested, 1.1% active; AID 1974;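 active = inhibition above the campaign mean inhibition plus 3 SD, cut at about 35% in these data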;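 also: 0% = GSTO1-1 with DMSO and 100% = wells lacking GSTO1-1 enzyme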
LYPLA1 inh = blocks human lysophospholipase 1, a PME1 counter-screen. O75608. recombinant LYPLA1, FP-Rh probe fluorescence polarization. inhibition, % at 5.9 µM. 320,000 tested, 0.16% active;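 active = inhibition above the mean of all tested compounds plus 3 SD, set per campaign, cut at about 14% in these data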;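 also: inhibitors block serine hydrolase probe labeling of LYPLA1 so polarization falls; 0% = enzyme with DMSO and 100% = wells lacking LYPLA1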
LYPLA2 conf = LYPLA2 (human) inhibition, confirmation counter-screen; shares compounds with LYPLA2 inh; recombinant LYPLA2, FP-Rh probe fluorescence polarization; inhibition, % at 5.9 µM; 1,100 tested, 72% active;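 active = mean inhibition across replicates above the hit cutoff set in the primary screen, cut at about 26% in these data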;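 also: blocked labeling of the enzyme by serine hydrolase FP-Rh probe lowers polarization; 0% = enzyme with DMSO and 100% = wells lacking LYPLA2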
LYPLA2 gel ABPP = inhibitors of human LYPLA2; shares compounds with LYPLA2 inh; rhLYPLA2 in mouse brain proteome, gel ABPP FP-Rh; inhibition, % at 20 µM; 150 tested, 30% active; AID 652029;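 active = inhibition of LYPLA2 enzyme probe labeling above about 50%, limit read from the data; inactive = inhibition below that limit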;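 also: loss of FP-Rh probe labeling of the LYPLA2 gel band measured as band density; 0% = DMSO only control band and 100% = blank gel background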
* hit, by the source's call; . = no result shown.

SMILES	Fam108B inh	LYPLA2 inh	PAD4 inh	PME-1 inh	GSTO1 counter	LYPLA1 inh	LYPLA2 conf	others
COc1cccc(N2CCN(C(=O)c3ccc(-c4ccccc4)cc3)CC2)c1	-2.4	29.7*	0.9	-1.0	-4.7	1.7	26.2*
COc1ccc(N2CCN(C(=O)c3ccc(N4C(=O)NC5CC4(C)Oc4ccccc45)cc3)CC2)cc1 (stereo unspecified)	0.8	33.6*	6.2	-2.4	-1.6	-0.5	39.5*
O=C(Nc1ccc(N2CCN(c3ccc(O)cc3)CC2)cc1)Oc1ccccc1	9.2	1.5	-0.3	-0.1	33.9	-7.5	.
CCc1ccc(S(=O)(=O)c2nnn3c2nc(N2CCOCC2)c2ccccc23)cc1	4.4	-2.8	3.3	4.7	-7.6	0.3	.
O=C(Cc1ccccc1F)NNC(=O)c1ccncc1	-4.1	1.0	2.7	6.0	-3.5	0.6	.
COc1ccc(OC)c(-c2cc(C(=O)Nc3c(C)nn(Cc4ccccc4Cl)c3C)no2)c1	-9.0	39.5*	-6.2	-4.8	-5.8	-1.7	28.6*
Cn1c(=O)cc(OCC(=O)N2CCN(c3cccc(C(F)(F)F)c3)CC2)c2ccccc21	-4.9	32.6*	0.3	-1.4	-3.0	2.9	62.3*	LYPLA2 gel ABPP=15.0
CCCCCn1c(SCC(=O)OCC)nc2cc(C(=O)NCc3ccco3)ccc2c1=O	1.2	34.1*	-1.6	0.1	3.9	-8.0	-3.6
Cn1c(=O)c(C(=O)c2ccc(S(C)(=O)=O)c(Cl)c2Cl)c(O)c2ccccc21	1.2	5.7	1.3	9.6	-11.9	3.1	.
Cc1cc(N2CCOCC2)nc2ccc(NC(=O)CCC(=O)N3CCN(c4cccc(C(F)(F)F)c4)CC3)cc12	4.3	41.4*	-3.2	8.9	-1.3	1.8	50.9*	LYPLA2 gel ABPP=10.0
COc1cc(CCC(=O)NCCc2ccc(F)cc2)cc(OC)c1OC	2.8	-3.9	-6.2	1.8	-1.0	-0.4	.
COc1ccc2cc(/C(C)=N/NC(=S)Nc3cc(S(=O)(=O)N4CCOCC4)ccc3N3CCOCC3)ccc2c1	-6.2	-6.8	-1.3	-5.6	-16.9	-5.6	.
Cc1ccc2c(c1)c1c(n2C)-c2[nH]ncc2CC1	7.8	1.2	-2.6	9.3	-0.7	1.3	.
O=Cc1ccc(OCCOc2ccc([N+](=O)[O-])cc2)cc1	-0.5	36.5*	-1.4	-0.7	1.9	5.0	22.9
COc1cc(C=O)ccc1OC(=O)c1ccc(C(C)C)cc1	-3.8	-1.0	0.2	-10.2	-1.1	-1.6	.
O=[N+]([O-])c1ccc(Oc2ccc(-c3nnco3)cc2)c(Cl)c1	-3.0	32.5*	0.4	1.5	-2.0	11.4	22.1
Cc1ccccc1Sc1ccc([N+](=O)[O-])cn1	0.2	34.4*	5.3	-4.4	-0.8	3.6	31.2*
COc1ccc(Cl)cc1C(=O)Nc1cccc(-c2ccc3nncn3n2)c1	3.3	27.0*	-10.8	-5.3	-14.3	7.1	29.9*
CSc1ccccc1C(=O)NC1CCSc2ccccc21 (stereo unspecified)	-2.4	6.4	-4.9	4.3	2.8	3.8	.
O=C1CSC(=Nc2ccc(Cl)cc2)N1Cc1ccco1	-6.2	25.8*	-7.6	4.4	0.8	8.1	27.7*
CC1=CC(C)C(/C=N/N=C(N)N)C(C)C1 (stereo unspecified)	0.0	6.8	5.7	-2.3	7.7	1.8	.
Cc1c(NC(=S)NC(=O)c2ccc(COc3ccccc3)cc2)cccc1C(=O)O	3.0	30.2*	-0.4	2.7	-5.8	6.6	25.2
Fc1ccccc1COc1ccc(Br)cc1CNCc1ccncc1	3.7	27.0*	5.5	6.1	9.8	-3.6	2.0
O=C(c1cc(-c2ccc3c(c2)OCO3)on1)N1CCN(c2ccc(F)cc2)CC1	-3.1	3.9	-7.2	-3.9	1.4	0.6	.
Cn1c(N)c(S(=O)(=O)NCc2ccc(Cl)cc2)c(=O)n(C)c1=O	2.9	2.2	6.3	-1.0	4.2	-5.3	.
S=C(NCCCN1CCOCC1)Nc1ccc(Cl)cc1	4.1	26.5*	-5.8	-1.1	8.2	1.2	-4.5
